# From PubChem BioAssay (Tox21)
# Inconclusive results are not listed. A call without a number means that no potency is given here. Values without a mark were called inactive. The source made the active and inactive calls. The call rests on the fitted dose curve; in most records, active means well fitted curve in the direction sought with a large enough effect in the repeat runs; inconclusive means weak or mixed curves; inactive means no such curve, though single readings can be large; an effect the other way counts as inactive or inconclusive.
# Experiments:
# [1] = molecular target: Nuclear receptor subfamily 1 group I member 2 (Homo sapiens) (UniProt O75469); experiment: CYP3A4 induction through human pregnane X receptor (PXR) by small molecules, qHTS assay (AID 1346984); further: nearly all actives have a fitted effect of over 40% in size
# Method in brief: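 Luminescence readout: luciferase signal after One-Glo (30 min, room temperature), following 3 h at 37C with 3uM final Luciferin-IPA P450 substrate. Cells were DPX-2 (HepG2, PXR/CYP3A4-luc co-transfected) dosed for 24 h.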
# [2] = molecular target: Nuclear receptor subfamily 1 group I member 2 (Homo sapiens) (UniProt O75469); experiment: Human pregnane X receptor (PXR) activation by small molecules, qHTS assay (AID 1346985); further: nearly all actives have a fitted effect of over 40% in size
# Method in brief: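 DPX-2 cells (HepG2 co-transfected with a PXR response element and a CYP3A4-promoter luciferase construct) were seeded at 2,000 per well, rested 5 hr at 37C, then exposed to DMSO-dissolved compounds for 24 hr. Activation was read as luciferase luminescence.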
# [3] = molecular target: Cytochrome P450 2D6 (Homo sapiens) (UniProt P10635); experiment: Cytochrome P450 Family 2 Subfamily D Member 6 (CYP2D6) small molecule antagonists: luciferase reporter qHTS assay (AID 1671196); further: nearly all actives have a fitted effect of over 50% in size; further: potency means the concentration at half of the fitted maximal effect; on activity change, negative = inhibition: series mostly up to about 120 µM
# Cytochrome P450 2D6 (Homo sapiens), sequence (P10635 whole entry, looked up): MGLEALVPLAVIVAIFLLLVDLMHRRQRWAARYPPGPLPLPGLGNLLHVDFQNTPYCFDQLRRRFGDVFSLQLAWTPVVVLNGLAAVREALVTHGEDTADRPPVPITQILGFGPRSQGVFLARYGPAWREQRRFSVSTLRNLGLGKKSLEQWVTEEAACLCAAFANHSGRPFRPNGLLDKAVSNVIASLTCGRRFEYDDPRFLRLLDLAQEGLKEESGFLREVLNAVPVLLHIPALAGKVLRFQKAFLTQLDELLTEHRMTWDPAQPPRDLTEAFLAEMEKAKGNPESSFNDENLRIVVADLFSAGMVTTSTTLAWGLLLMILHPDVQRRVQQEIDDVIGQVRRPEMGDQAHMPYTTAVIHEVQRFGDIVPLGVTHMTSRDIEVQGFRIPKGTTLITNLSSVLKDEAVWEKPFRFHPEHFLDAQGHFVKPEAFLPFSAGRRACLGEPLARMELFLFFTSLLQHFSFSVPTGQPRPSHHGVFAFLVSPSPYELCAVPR
# Method in brief: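 Read-out is luminescence from luciferin formed by CYP2D6 turnover of a proluciferin substrate, recorded as relative luminescence units. Reactions ran 1 h at room temperature after NADPH regeneration solution was added.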
# [4] = molecular target: Cytochrome P450 2C19 (Homo sapiens) (UniProt P33261); experiment: Cytochrome P450 Family 2 Subfamily C Member 19 (CYP2C19) small molecule antagonists: luciferase reporter qHTS assay (AID 1671197); further: nearly all actives have a fitted effect of over 65% in size; further: potency means the concentration at half of the fitted maximal effect; on activity change, negative = inhibition: series mostly up to about 120 µM
# Cytochrome P450 2C19 (Homo sapiens), sequence (P33261 whole entry, looked up): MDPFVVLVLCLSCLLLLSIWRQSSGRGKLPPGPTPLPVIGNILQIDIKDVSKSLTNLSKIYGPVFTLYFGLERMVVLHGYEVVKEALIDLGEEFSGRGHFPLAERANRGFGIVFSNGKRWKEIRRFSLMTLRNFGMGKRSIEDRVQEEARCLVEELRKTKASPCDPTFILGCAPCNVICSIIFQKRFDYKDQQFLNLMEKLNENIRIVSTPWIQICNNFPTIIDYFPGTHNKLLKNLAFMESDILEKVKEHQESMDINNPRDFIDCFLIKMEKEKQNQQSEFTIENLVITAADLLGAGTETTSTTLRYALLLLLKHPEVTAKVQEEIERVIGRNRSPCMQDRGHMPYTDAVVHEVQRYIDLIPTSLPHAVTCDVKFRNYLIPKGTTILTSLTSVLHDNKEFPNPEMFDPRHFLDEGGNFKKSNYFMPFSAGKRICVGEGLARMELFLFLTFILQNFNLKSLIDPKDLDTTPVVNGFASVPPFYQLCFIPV
# Method in brief: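 CYP2C19 P450-Glo, 1536-well qHTS. Cpd + enzyme/proluciferin substrate 10 min RT; + NADPH regen, 37C 1 h; stop with luciferin detection reagent, 20 min RT, luminescence (RLU). Pos ctrl ketoconazole.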
# [5] = molecular target: Cytochrome P450 2C9 (Homo sapiens) (UniProt P11712); experiment: Cytochrome P450 Family 2 Subfamily C Member 9 (CYP2C9) small molecule antagonists: luciferase reporter qHTS assay (AID 1671198); further: nearly all actives have a fitted effect of over 50% in size; further: potency means the concentration at half of the fitted maximal effect; on activity change, negative = inhibition: series mostly up to about 120 µM
# Cytochrome P450 2C9 (Homo sapiens), sequence (P11712 whole entry, looked up): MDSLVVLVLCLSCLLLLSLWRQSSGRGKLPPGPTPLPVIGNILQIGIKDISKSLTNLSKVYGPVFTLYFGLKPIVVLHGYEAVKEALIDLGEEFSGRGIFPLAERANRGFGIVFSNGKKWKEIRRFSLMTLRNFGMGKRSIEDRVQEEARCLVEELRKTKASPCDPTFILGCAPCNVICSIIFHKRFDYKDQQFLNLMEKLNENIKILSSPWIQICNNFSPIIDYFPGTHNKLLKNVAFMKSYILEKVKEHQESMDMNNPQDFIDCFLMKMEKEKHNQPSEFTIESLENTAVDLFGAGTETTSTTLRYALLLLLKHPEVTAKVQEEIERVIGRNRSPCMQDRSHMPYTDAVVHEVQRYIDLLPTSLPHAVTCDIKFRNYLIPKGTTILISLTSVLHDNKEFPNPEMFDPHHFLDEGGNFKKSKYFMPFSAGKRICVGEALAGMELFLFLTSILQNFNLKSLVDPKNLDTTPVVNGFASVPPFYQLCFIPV
# Method in brief: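 P450-Glo proluciferin substrate with CYP2C9 enzyme; 10 min RT preincubation, then NADPH regeneration 1 h at 37C; luciferin detection reagent 20 min RT, luminescence in relative luminescence units.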
# [6] = molecular target: Cytochrome P450 1A2 (Homo sapiens) (UniProt P05177); experiment: Cytochrome P450 Family 1 Subfamily A Member 2 (CYP1A2) small molecule antagonists: luciferase reporter qHTS assay (AID 1671199); further: nearly all actives have a fitted effect of over 50% in size; further: potency means the concentration at half of the fitted maximal effect; on activity change, negative = inhibition: series mostly up to about 120 µM
# Cytochrome P450 1A2 (Homo sapiens), sequence (P05177 whole entry, looked up): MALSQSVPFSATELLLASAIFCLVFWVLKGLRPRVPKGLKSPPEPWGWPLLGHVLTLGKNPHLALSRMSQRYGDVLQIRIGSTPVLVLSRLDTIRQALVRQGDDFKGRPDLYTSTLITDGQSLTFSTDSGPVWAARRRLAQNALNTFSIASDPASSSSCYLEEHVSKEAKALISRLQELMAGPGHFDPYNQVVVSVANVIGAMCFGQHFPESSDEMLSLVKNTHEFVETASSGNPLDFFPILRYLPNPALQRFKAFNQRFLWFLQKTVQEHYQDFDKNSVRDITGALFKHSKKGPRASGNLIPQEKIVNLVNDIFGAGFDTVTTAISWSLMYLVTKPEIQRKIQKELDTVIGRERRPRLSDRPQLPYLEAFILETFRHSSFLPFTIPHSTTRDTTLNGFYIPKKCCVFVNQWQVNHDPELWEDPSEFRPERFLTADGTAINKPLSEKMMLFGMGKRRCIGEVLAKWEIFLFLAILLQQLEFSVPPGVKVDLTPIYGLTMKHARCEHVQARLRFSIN
# Method in brief: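 P450-Glo CYP1A2, 1536-well qHTS: enzyme/proluciferin substrate + cpd (DMSO), 10 min RT; NADPH regen, 1 h RT; detection reagent, 20 min; luminescence, RLU.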
# [7] = molecular target: Cytochrome P450 3A4 (Homo sapiens) (UniProt P08684); experiment: Cytochrome P450 Family 3 Subfamily A Member 4 (CYP3A4) small molecule antagonists: luciferase reporter qHTS assay (AID 1671201); further: series mostly up to about 120 µM; nearly all actives have a fitted effect of over 50% in size
# Cytochrome P450 3A4 (Homo sapiens), sequence (P08684 whole entry, looked up): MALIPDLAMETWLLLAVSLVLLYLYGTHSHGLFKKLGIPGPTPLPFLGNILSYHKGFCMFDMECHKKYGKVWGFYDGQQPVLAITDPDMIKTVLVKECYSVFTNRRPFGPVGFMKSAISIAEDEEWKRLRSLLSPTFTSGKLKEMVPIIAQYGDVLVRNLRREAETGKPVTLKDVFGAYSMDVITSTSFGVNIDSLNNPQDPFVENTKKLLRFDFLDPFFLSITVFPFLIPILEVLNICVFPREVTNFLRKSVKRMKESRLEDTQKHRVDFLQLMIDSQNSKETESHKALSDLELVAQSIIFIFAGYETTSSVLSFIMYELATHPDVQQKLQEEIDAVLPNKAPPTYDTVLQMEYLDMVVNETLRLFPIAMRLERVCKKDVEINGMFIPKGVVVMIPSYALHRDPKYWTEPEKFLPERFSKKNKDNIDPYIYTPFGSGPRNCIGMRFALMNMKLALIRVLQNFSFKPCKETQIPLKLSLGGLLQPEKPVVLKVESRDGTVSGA
# Method in brief: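 Relative luminescence units after 20 min with luciferin detection reagent served as read-out. Beforehand, CYP3A4 turned over a proluciferin substrate for 1 h at room temperature with NADPH regeneration, following 10 min compound preincubation.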
# [8] = molecular target: Voltage-gated inwardly rectifying potassium channel KCNH2 (Homo sapiens) (UniProt Q12809); experiment: Human Ether-a-go-go-Related Gene (hERG) channel small molecule antagonists: fluorescence cell-based qHTS assay (AID 1671200); further: nearly all actives have a fitted effect of over 50% in size; further: potency means the concentration at half of the fitted maximal effect;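 on activity change, negative = inhibition: hERG-expressing U2OS cells given a thallium stimulus after FluxOR II dye loading; series mostly up to about 77 µM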
# Voltage-gated inwardly rectifying potassium channel KCNH2 (Homo sapiens), sequence (Q12809 whole entry, looked up): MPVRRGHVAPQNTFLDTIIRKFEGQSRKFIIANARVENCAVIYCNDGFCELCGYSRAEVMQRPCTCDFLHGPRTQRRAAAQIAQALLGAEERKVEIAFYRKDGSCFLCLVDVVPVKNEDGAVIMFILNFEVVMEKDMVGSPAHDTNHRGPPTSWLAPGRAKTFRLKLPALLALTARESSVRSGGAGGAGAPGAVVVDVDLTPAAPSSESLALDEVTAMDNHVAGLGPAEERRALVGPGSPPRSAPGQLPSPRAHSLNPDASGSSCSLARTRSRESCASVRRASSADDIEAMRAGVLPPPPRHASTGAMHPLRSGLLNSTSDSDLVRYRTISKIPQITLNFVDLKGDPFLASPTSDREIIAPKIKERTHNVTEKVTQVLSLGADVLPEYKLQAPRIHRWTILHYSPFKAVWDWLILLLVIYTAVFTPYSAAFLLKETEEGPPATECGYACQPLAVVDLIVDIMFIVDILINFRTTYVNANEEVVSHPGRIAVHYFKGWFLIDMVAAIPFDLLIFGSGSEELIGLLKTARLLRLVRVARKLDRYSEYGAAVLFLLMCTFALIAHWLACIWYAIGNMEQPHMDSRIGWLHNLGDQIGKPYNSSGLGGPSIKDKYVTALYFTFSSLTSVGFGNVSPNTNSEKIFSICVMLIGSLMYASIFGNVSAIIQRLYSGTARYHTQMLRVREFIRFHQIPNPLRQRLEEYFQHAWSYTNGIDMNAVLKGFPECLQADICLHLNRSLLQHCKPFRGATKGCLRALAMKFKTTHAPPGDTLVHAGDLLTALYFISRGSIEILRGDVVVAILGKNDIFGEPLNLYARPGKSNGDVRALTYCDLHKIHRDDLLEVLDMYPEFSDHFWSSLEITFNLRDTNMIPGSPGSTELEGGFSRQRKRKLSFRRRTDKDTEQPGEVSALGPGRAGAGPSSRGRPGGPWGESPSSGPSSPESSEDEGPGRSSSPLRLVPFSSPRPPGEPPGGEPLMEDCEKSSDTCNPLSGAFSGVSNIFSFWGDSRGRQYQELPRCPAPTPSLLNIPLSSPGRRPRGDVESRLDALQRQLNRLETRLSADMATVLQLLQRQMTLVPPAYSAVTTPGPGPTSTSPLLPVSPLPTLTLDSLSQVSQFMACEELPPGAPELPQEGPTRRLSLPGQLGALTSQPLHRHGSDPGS
# Method in brief: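 Thallium served as the potassium surrogate; its influx into dye-loaded U2OS cells carrying the channel was measured by fluorescence over 2 min.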
smiles,measurement,setting,value
CC(C)(C)C(=O)NCCCC(=O)O,outcome,[1],inactive
same,outcome,[2],inactive
same,Potency,[3],inactive
same,Potency,[4],inactive
same,Potency,[5],inactive
same,Potency,[6],inactive
same,Potency,[7],inactive
O=C(CCBr)N1CCN(C(=O)CCBr)CC1,outcome,[1],inactive
same,outcome,[2],inactive
same,Potency,[4],inactive
same,Potency,[5],inactive
same,Potency,[8],inactive
same,Potency,[7],inactive
CC(=O)Nc1ccc(OCCOCCOc2ccc(NC(C)=O)cc2)cc1,outcome,[1],inactive
same,outcome,[2],inactive
same,Potency,[4],17.4 µM (active)
same,Potency,[5],5.49 µM (active)
same,Potency,[6],inactive
same,Potency,[8],inactive
same,Potency,[7],inactive
CN(C)CCc1c[nH]c2ccc(CS(=O)(=O)N3CCCC3)cc12,outcome,[1],inactive
same,outcome,[2],inactive
same,Potency,[4],inactive
same,Potency,[5],inactive
same,Potency,[6],inactive
same,Potency,[7],inactive
COC(=O)N/N=C/c1c[n+]([O-])c2ccccc2[n+]1[O-],outcome,[1],inactive
same,outcome,[2],inactive
same,Potency,[4],inactive
same,Potency,[5],inactive
same,Potency,[6],inactive
same,Potency,[8],inactive
same,Potency,[7],inactive
O=C(OOC(=O)c1ccccc1)c1ccccc1,outcome,[1],inactive
same,outcome,[2],inactive
same,Potency,[3],inactive
same,Potency,[5],inactive
same,Potency,[6],inactive
same,Potency,[7],inactive
CC(O)CCCCn1c(=O)c2c(ncn2C)n(C)c1=O (stereo unspecified),outcome,[1],inactive
same,outcome,[2],inactive
same,Potency,[4],inactive
same,Potency,[5],inactive
same,Potency,[8],inactive
same,Potency,[7],inactive
CCOc1ccccc1OCCN[C@H](C)Cc1ccc(OC)c(S(N)(=O)=O)c1,outcome,[1],inactive
same,outcome,[2],inactive
same,Potency,[3],12.3 µM (active)
same,Potency,[4],inactive
same,Potency,[6],inactive
same,Potency,[8],21.3 µM (active)
Cc1ccc(S(=O)(=O)NC(=O)NN2CC3CCCC3C2)cc1 (stereo unspecified),outcome,[1],inactive
same,outcome,[2],inactive
same,Potency,[3],inactive
same,Potency,[4],inactive
same,Potency,[5],inactive
same,Potency,[6],inactive
same,Potency,[8],inactive
same,Potency,[7],inactive
NCC1CCC(C(=O)Oc2ccc(CCC(=O)O)cc2)CC1 (stereo unspecified),outcome,[1],inactive
same,outcome,[2],inactive
same,Potency,[4],inactive
same,Potency,[5],inactive
same,Potency,[6],inactive
same,Potency,[8],inactive
same,Potency,[7],inactive
C[C@H]1COc2c(C3(N)CC3)c(F)cc3c(=O)c(C(=O)O)cn1c23,outcome,[1],inactive
same,outcome,[2],inactive
same,Potency,[3],inactive
same,Potency,[4],inactive
same,Potency,[6],inactive
same,Potency,[8],inactive
same,Potency,[7],inactive
CCCCN=C(N)N=C(N)N,outcome,[1],inactive
same,outcome,[2],inactive
same,Potency,[4],inactive
same,Potency,[5],inactive
same,Potency,[8],inactive
same,Potency,[7],inactive
C[C@@H](CN1CC(=O)NC(=O)C1)N1CC(=O)NC(=O)C1,outcome,[1],inactive
same,outcome,[2],inactive
same,Potency,[3],inactive
same,Potency,[4],inactive
same,Potency,[5],inactive
same,Potency,[6],inactive
same,Potency,[7],inactive
COc1cc(OC)cc(OC)c1,outcome,[1],inactive
same,outcome,[2],inactive
same,Potency,[3],inactive
same,Potency,[4],inactive
same,Potency,[5],inactive
same,Potency,[6],17.4 µM (active)
same,Potency,[7],inactive
CCCCCCCCCCCBr,Potency,[3],inactive
same,Potency,[4],inactive
same,Potency,[5],inactive
same,Potency,[6],inactive
same,Potency,[8],inactive
same,Potency,[7],inactive
CCN(CC)CC(=O)Oc1ccc(NC(C)=O)cc1,Potency,[3],inactive
same,Potency,[4],inactive
same,Potency,[5],inactive
same,Potency,[6],inactive
same,Potency,[8],inactive
same,Potency,[7],inactive
CCCC[O][Al]([O]CCCC)[O]CCCC,Potency,[3],inactive
same,Potency,[4],inactive
same,Potency,[5],inactive
same,Potency,[6],inactive
same,Potency,[8],inactive
same,Potency,[7],inactive
CCCCCCCCC1CO1 (stereo unspecified),Potency,[3],inactive
same,Potency,[4],inactive
same,Potency,[5],inactive
same,Potency,[6],inactive
same,Potency,[8],inactive
same,Potency,[7],inactive
CC1(C)CC(N)CC(C)(C)N1,Potency,[3],inactive
same,Potency,[4],inactive
same,Potency,[5],inactive
same,Potency,[6],inactive
same,Potency,[8],inactive
same,Potency,[7],inactive
CCCC(=O)C(CC)Sc1ccoc1C (stereo unspecified),Potency,[3],inactive
Cc1cc2c(cc1CC(=O)c1sccc1S(=O)(=O)Nc1onc(C)c1Cl)OCO2,Potency,[3],2.45 µM (active)
same,Potency,[4],8.71 µM (active)
same,Potency,[5],8.71 µM (active)
same,Potency,[6],3.23 µM (active)
same,Potency,[8],inactive
Cc1nc2ccc(Cl)cc2[nH]1,Potency,[3],31.7 µM (active)
same,Potency,[4],39.8 µM (active)
same,Potency,[5],inactive
same,Potency,[6],2.82 µM (active)
same,Potency,[8],inactive
CCCCCCCCCCCCCCCC(=O)OC,"activity change, negative = inhibition",[3],1.63% [at 23.6 µM]
same,"activity change, negative = inhibition",[4],-1.98% [at 23.6 µM]
same,"activity change, negative = inhibition",[5],2.75% [at 23.6 µM]
same,"activity change, negative = inhibition",[6],-2.98% [at 23.6 µM]
same,"activity change, negative = inhibition",[8],-9.56% [at 15.8 µM]
same,"activity change, negative = inhibition",[7],2.42% [at 23.6 µM]
Cc1ccc(NC(N)=O)cc1,Potency,[3],inactive
same,Potency,[4],inactive
same,Potency,[5],inactive
same,Potency,[6],40.2 µM (active)
same,Potency,[8],inactive
same,Potency,[7],inactive
CCOC(=O)CC(C(C)=O)C(C)=O,Potency,[3],inactive
same,Potency,[4],inactive
same,Potency,[5],inactive
same,Potency,[6],inactive
same,Potency,[8],inactive
same,Potency,[7],inactive
O=C1CC2(CCCC2)CC(=O)N1CCNCC1COc2ccccc2O1 (stereo unspecified),Potency,[3],0.309 µM (active)
same,Potency,[4],inactive
same,Potency,[5],inactive
N=C(N)S(=O)O,Potency,[3],inactive
same,Potency,[4],inactive
same,Potency,[5],inactive
same,Potency,[6],inactive
same,Potency,[8],inactive
same,Potency,[7],inactive
